The target of assay [1] is Tyrosine-protein kinase SYK (Homo sapiens) (UniProt P43405). Conditions: at 10 µM.
Assay [2] deals with T1, Mitogen-activated protein kinase kinase kinase 7 (Homo sapiens) (UniProt O43318).
T1 sequence (whole entry): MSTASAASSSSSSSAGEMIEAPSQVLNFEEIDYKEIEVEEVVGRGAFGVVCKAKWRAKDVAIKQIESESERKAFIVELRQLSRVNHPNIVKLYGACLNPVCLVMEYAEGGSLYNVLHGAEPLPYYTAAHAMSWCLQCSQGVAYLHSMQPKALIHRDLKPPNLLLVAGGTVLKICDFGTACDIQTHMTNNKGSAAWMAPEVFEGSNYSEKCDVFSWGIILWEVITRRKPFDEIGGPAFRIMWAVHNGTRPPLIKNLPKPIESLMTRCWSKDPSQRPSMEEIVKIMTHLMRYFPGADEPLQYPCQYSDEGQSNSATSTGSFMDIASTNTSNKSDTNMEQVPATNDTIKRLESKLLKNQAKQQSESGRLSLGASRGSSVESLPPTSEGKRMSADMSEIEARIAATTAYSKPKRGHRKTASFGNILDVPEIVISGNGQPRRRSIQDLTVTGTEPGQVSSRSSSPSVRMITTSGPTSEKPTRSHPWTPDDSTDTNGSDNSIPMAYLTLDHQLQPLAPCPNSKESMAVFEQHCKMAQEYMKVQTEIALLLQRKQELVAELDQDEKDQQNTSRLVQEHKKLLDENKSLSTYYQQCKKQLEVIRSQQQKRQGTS
To be noted: at 1 µM.

For assay [3], the target named is T1, Mitogen-activated protein kinase kinase kinase 7 (Homo sapiens). To be noted: at 10 µM.
Assay [4] addresses T2, Serine/threonine-protein kinase TAO1 (Homo sapiens) (UniProt Q7L7X3).
T2 sequence (whole entry): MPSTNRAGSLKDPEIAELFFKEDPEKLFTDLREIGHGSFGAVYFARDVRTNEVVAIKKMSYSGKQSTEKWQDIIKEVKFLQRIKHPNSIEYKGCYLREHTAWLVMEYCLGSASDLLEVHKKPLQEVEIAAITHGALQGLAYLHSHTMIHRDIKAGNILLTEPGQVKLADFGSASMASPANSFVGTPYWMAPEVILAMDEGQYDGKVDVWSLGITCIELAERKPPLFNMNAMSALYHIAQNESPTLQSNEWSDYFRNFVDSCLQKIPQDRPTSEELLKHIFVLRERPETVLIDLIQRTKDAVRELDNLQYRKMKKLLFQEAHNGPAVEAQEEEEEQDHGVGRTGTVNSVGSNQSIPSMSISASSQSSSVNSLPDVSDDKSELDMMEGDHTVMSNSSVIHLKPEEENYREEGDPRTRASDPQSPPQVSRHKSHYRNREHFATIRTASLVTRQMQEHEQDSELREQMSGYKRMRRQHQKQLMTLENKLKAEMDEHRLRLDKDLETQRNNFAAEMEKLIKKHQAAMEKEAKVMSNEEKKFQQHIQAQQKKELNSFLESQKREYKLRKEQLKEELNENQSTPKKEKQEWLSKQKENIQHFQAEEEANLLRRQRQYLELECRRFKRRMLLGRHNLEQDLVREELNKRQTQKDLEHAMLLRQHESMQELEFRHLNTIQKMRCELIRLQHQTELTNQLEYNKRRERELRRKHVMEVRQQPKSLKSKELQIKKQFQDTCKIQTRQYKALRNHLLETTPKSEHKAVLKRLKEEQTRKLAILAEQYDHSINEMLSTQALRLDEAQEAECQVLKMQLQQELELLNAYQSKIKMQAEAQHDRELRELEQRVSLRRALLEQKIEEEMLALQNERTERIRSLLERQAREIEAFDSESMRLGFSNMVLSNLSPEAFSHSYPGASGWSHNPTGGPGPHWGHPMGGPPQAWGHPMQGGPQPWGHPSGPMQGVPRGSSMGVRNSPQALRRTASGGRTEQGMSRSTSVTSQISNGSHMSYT
Conditions: at 1 µM.

Assay [5] concerns the target T2, Serine/threonine-protein kinase TAO1 (Homo sapiens). Conditions: at 10 µM.
The target in assay [6] is T3, Serine/threonine-protein kinase TAO2 (Homo sapiens) (UniProt Q9UL54).
T3 sequence (whole entry): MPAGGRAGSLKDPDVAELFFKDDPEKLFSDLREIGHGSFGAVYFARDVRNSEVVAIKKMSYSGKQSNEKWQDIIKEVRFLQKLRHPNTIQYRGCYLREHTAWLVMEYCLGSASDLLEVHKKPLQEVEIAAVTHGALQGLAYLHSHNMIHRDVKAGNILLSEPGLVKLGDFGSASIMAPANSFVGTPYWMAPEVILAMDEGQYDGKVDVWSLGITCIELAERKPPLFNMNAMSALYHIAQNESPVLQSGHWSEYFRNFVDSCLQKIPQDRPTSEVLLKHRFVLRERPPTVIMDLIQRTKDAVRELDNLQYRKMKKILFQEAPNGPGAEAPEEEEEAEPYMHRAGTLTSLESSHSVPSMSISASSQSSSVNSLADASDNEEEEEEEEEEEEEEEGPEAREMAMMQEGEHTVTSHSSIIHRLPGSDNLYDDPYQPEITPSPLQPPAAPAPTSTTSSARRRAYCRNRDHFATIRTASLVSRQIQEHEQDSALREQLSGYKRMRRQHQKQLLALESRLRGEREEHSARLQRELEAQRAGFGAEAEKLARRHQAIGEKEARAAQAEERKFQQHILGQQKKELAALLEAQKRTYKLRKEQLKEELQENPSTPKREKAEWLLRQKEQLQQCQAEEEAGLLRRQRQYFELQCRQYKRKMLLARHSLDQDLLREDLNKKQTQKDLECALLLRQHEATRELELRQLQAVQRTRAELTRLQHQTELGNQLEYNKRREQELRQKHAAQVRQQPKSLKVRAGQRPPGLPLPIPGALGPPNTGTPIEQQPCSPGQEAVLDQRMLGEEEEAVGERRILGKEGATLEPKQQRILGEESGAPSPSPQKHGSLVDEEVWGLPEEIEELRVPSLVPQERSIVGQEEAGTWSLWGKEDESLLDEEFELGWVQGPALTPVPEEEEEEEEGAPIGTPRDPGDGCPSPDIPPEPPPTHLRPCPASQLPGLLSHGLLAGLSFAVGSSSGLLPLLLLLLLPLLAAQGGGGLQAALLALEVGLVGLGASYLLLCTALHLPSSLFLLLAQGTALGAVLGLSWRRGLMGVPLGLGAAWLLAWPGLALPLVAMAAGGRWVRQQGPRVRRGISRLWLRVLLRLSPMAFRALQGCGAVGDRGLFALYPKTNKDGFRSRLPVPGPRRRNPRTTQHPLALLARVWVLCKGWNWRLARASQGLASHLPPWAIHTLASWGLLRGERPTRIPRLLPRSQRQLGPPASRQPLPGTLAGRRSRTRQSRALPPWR
Conditions: at 1 µM.

Assay [7] has as its target T3, Serine/threonine-protein kinase TAO2 (Homo sapiens). Conditions: at 10 µM.
The target in assay [8] is T4, Serine/threonine-protein kinase TAO3 (Homo sapiens) (UniProt Q9H2K8).
T4 sequence (whole entry): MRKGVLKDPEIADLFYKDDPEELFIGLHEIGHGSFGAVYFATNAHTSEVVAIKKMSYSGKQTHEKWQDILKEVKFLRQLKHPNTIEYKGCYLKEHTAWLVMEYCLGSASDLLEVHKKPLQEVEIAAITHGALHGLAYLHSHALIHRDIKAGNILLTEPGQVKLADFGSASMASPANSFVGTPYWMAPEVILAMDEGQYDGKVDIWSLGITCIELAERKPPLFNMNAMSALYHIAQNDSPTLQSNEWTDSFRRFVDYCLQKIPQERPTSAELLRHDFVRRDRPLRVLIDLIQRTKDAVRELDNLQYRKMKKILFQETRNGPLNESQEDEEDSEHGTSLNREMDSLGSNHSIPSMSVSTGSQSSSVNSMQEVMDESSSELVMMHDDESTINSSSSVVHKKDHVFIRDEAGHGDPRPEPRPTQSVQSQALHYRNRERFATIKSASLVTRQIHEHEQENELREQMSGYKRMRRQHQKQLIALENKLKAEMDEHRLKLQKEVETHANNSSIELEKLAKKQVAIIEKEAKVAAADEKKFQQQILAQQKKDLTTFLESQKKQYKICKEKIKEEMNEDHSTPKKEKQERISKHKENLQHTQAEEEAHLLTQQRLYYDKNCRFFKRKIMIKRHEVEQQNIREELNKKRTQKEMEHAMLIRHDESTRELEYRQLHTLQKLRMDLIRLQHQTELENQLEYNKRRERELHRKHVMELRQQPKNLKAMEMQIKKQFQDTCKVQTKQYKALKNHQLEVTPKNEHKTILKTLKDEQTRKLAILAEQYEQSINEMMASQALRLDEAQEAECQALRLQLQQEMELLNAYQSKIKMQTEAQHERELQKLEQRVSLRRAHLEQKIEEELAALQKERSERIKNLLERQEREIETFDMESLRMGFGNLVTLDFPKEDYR
To be noted: at 1 µM.

The target in assay [9] is T4, Serine/threonine-protein kinase TAO3 (Homo sapiens). Conditions: at 10 µM.
The target in assay [10] is T5, Serine/threonine-protein kinase TBK1 (Homo sapiens) (UniProt Q9UHD2).
T5 sequence (whole entry): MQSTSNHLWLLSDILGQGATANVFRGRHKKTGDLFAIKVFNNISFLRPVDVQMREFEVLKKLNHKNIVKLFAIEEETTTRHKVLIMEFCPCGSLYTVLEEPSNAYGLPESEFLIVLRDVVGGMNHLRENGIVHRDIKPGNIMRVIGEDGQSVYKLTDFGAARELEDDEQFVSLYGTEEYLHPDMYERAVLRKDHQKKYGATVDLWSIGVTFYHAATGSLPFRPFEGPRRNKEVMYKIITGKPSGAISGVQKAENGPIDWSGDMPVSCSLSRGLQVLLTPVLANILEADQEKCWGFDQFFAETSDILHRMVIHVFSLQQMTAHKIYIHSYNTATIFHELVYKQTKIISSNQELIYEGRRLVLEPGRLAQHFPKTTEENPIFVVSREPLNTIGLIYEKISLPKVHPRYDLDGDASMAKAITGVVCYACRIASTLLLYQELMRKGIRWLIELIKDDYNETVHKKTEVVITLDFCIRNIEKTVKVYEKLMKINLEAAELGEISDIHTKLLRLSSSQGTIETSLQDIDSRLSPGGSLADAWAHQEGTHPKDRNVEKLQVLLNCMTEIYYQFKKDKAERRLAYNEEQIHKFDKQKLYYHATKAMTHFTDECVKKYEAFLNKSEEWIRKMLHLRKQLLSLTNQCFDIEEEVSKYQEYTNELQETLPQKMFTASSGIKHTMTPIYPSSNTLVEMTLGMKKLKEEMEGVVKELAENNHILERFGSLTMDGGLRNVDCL
To be noted: at 1 µM.

Turning to `C[C@@H](N)[C@H]1CC[C@H](C(=O)Nc2ccncc2)CC1`, the residual activity was found to be 102% in [1]; 109% in assay [2]; 113% in [3]; 93% in assay [4]; 78% in [5]; 112% in assay [6]. For the same molecule, the residual activity in assay [7] is 109%; in assay [8] it was 105%; in assay [9] it was 103%; in assay [10], 107%.

The values above are taken from ChEMBL document CHEMBL2218924, “A broad activity screen in support of a chemogenomic map for kinase signalling research and drug discovery” (Biochem J, 2013).
